PubChem BioAssay (NCI)
This is part of a sample that, as a whole, favours compounds with a hit. Of some 83,000 tested, about 20% had one in any assay.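 Single-dose data. Exposure time 48 hours. Values below 10 considered active.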 A number with no mark means an inactive call. The source made the active and inactive calls.

Assays:
Test in all cases: NCI-60 one-dose screen, 48 h (100 = growth as untreated, 0 = no growth, -100 = all killed)
Settings in all cases: 10 µM unless noted
HCT-15 colon = test system: HCT-15 colon
HT29 colon = test system: HT29 colon
SNB-75 CNS = test system: SNB-75 CNS
SNB-19 CNS = test system: SNB-19 CNS
U251 CNS = test system: U251 CNS
PC-3 prostate = test system: PC-3 prostate
SK-MEL-5 melanoma = test system: SK-MEL-5 melanoma
UACC-62 melanoma = test system: UACC-62 melanoma
LOX IMVI melanoma = test system: LOX IMVI melanoma
SK-MEL-28 melanoma = test system: SK-MEL-28 melanoma

Compound | growth (HCT-15 colon) | growth (HT29 colon) | growth (SNB-75 CNS) | growth (SNB-19 CNS) [%] | growth (U251 CNS) | growth (PC-3 prostate) | growth (SK-MEL-5 melanoma) | growth (UACC-62 melanoma) | growth (LOX IMVI melanoma) | growth (SK-MEL-28 melanoma)
CCc1ccccc1-n1c(-c2ccc(OC)cc2)cc(-c2ccc(OC)cc2)c(C#N)c1=O | 106% | 110% | 2.64% (active) | 33.7 | 60.9% | 89.5% | 102% | 81.6% | 95% | 98.7%
CCCCNC(=O)Oc1ccc(/C(=C(/C)Cc2ccc(OC)cc2)c2ccc(OCCN(CC)CC)cc2)cc1 | 41% | 6.03% (active) | 69.1% | 87.7 | 59% | 62.1% | 79.1% | 84.7% | 74.9% | 82.8%
COc1ccc(C2=C(Nc3ccc(C(=O)Nc4ccccc4)cc3)C(=O)N(C)C2=O)cc1 | 89.1% | 84% | 88.9% | 95.3 | 95.4% | 80.7% | 96.2% | 92.3% | 84.6% | 111%
O=C(/C=C/c1cccc(Cl)c1)c1cccc(OCCCOc2cccc(C(=O)/C=C/c3cccc(Cl)c3)c2)c1 | 98.1% | 96.6% | 81.7% | 101 | 75.5% | 100% | 100% | 80.6% | 63.5% | 108%
c1ccc([P+](c2ccccc2)(c2ccccc2)c2ccc3c4ccc([P+](c5ccccc5)(c5ccccc5)c5ccccc5)c5cccc(c6cccc2c63)c54)cc1 | 66.2% | 8.41% (active) | 13.5% | 12.5 | 14% | 17.7% | -57.6% (active) | 15% | 3.08% (active) | 4.81% (active)
COC(=O)c1nc(-c2ccccc2)oc1S(=O)(=O)Cc1ccccc1 | 62.2% | 49.4% | 84.8% | 96.2 | 94.2% | 91.6% | 93.4% | 91.1% | 61.1% | 95.5%
CC(=O)Oc1ccc(C)cc1C | 100% | 105% | 70.3% | 103 | 103% | 97% | 108% | 105% | 97.1% | 107%
CCc1ncnc2c1ccn2C(C)c1ccc(OC)c(F)c1 (stereo not given) | 39.2% | 14% | 35.8% | 53.2 | 35.3% | 53.8% | 33% | 39.8% | 45.3% | 66.5%
N=C(N)c1ccc(-c2ccc(-c3ccc(Cl)cc3Cl)s2)cc1 | -70.6% (active) | 3.85% (active) | 88.5% | 10.9 | -45.4% (active) | 0.127% (active) | 89.3% | 74.8% | -89.3% (active) | 105%
Cc1ccc(Nn2c(SCC(=O)Nc3nc(-c4ccccc4)cs3)nc(C)c2C)cc1 | 67.2% | 56.1% | 24.4% | 74.3 | 49.3% | 71.8% | -66.7% (active) | 51.8% | 51.9% | 82.8%
COc1ccc(C(=O)N2c3ccccc3Sc3ccccc32)c(OC)c1 | 19.2% | -0.815% (active) | 18.5% | 31.7 | 24.5% | 10.5% | 19% | 13.8% | 37.8% | 57.9%
CC(=O)O[C@H]1CC2CCC3C(CC[C@@]4(C)C3C[C@H]([N+]3(C)CCCCC3)[C@@H]4OC(C)=O)[C@@]2(C)C[C@@H]1N1CCCCC1 (stereo not given in full) | 118% | 105% | 99.6% | 100 | 90.8% | 92.8% | 112% | 92.6% | 95.2% | 108%
O=C1NC(=C(Cl)Cl)/C(=N\S(=O)(=O)NCc2ccccc2)N1 | 105% | 108% | 84.6% | 91.2 | 91% | 95.6% | 96.6% | 85.5% | 93.8% | 103%
O=C1C(Cl)=C(Nc2ccc(S(=O)(=O)N3CCOCC3)cc2)C(=O)c2ccccc21 | 36.2% | 49.2% | 71.3% | 96.9 | 44.6% | 46% | 86.8% | 29.7% | 35.3% | 47.5%
CC/C(=C(/c1ccc(Cl)cc1)c1ccc(OCCN2CCCCC2)cc1)c1ccc(OC)cc1 | 18.5% | 11.9% | 103% | 72.4 | 40.6% | 30.9% | 36.6% | 78.8% | 53.4% | 82.7%
O=C(N(c1ccccc1)c1ccccc1)n1cc(I)c2nc(Cl)nc(Cl)c21 | 30.6% | 29.7% | 35.1% | 46.8 | 24.2% | 32.1% | 63.9% | 37.2% | 31.1% | 88.2%
O=C(O)c1cn(C2CC2)c2cc(N3CCN(Cc4ccc5ccccc5c4O)CC3)c(F)cc2c1=O | 9.69% (active) | -32.4% (active) | -14.4% (active) | 78.3 | 45.8% | 39.3% | 61.6% | 38.8% | 40.1% | 38.6%
CC(C)(Sc1cc(C(C)(C)C)c(OC(=O)CCCC(=O)O)c(C(C)(C)C)c1)Sc1cc(C(C)(C)C)c(OC(=O)CCCC(=O)O)c(C(C)(C)C)c1 | 7.28% (active) | 26.9% | 68% | 29.6 | 14.4% | 36.2% | -3.74% (active) | -19.7% (active) | 27.1% | 24.9%
COc1ccc(\C=N/N=C(N)/C(N)=N\N=C/c2ccc(OC)cc2)cc1 | 104% | 102% | 86.8% | 112 | 107% | 101% | 105% | 104% | 99.1% | 125%
Cn1cc(-c2csc(-c3cn(C(=O)OC(C)(C)C)c4ccc(Br)cc34)n2)c2ccnc(Cl)c21 | 24.2% | 88.5% | 2.34% (active) | 44 | 45.3% | 44.2% | 95% | 96.1% | 89.1% | 94.7%
N#Cc1c(-c2ccccc2)cc(-c2ccc(Nc3nc(Nc4ccc(Cl)cc4)nc(Nc4ccc(Cl)cc4)n3)cc2)nc1N | -38.3% (active) | 9.85% (active) | 66% | 100 | -35.4% (active) | 20.7% | -13.8% (active) | 54.5% | -88.7% (active) | -80.9% (active)
C=C1C(=O)O[C@H]2[C@H]1CC/C(Cn1cc(-c3ccccc3)nn1)=C\CC[C@@]1(C)O[C@@H]21 | -70.4% (active) | -58.3% (active) | 64.2% | 68.1 | 50.2% | 37.3% | 21% | -45.2% (active) | -84.7% (active) | -26.9% (active)
CC(O)(c1ccccc1)C(c1ccccc1)C1CCCCN1 (stereo not given) | 96.6% | 99.3% | 100% | 99.5 | 100% | 105% | 103% | 95.8% | 96.8% | 109%
O=C1NC2(Nc3ccccc31)C(=O)Nc1c(Cl)cc(Cl)cc12 (stereo not given) | 108% | 107% | 80% | 104 | 104% | 103% | 99.9% | 101% | 95.9% | 118%
